Most compounds without a hit are left out; they make up all but 3.8% or so of the library.
PAFAH1B2 FP inh: inhibitors of human PAFAH1B2. P68402. inhibition, % at 3.39 µM. recombinant PAFAH1B2, FP-rhodamine activity probe, fluorescence polarization. hit rate 1.2% among 340,000;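 active means inhibition above the mean of all tested compounds plus 3 SD, cut at about 24% in these data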;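 further: 0% = enzyme with DMSO and 100% = wells lacking PAFAH1B2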
Target sequence (P68402 whole entry, looked up): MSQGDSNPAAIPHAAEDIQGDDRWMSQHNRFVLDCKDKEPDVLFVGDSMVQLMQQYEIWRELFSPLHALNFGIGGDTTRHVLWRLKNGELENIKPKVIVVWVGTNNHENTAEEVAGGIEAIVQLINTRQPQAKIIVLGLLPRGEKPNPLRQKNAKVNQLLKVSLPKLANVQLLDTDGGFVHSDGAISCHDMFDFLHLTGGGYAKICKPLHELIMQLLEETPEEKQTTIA
DSG3 Ab inh: inhibitors of pemphigus antibody binding to human desmoglein-3. P32926. DSG3-coupled beads, scFv-anti-DSG3-GFP binding, flow cytometry; active compounds read low. binding (percent of control), % at 10 µM. hit rate 0.48% among 310,000;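 active means binding more than 3 SD below its plate's average and above zero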;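 further: hits lower antibody fragment binding to DSG3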
PAFAH2 FP inh: PAFAH2 (human) inhibition | AID 492956 | hit rate 0.99% among 340,000 | recombinant PAFAH2, FP-rhodamine activity probe, fluorescence polarization | inhibition, % at 3.39 µM;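 active means inhibition above the mean over all tested compounds plus 3 SD, cut at about 30% in these data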;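 further: inhibitors block probe labeling of enzyme so polarization drops; 0% = enzyme with DMSO and 100% = wells lacking PAFAH2 protein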
PAFAH1B3 inh: blocks human PAF acetylhydrolase 1B catalytic subunit 3. Q15102. recombinant PAFAH1B3, FP-rhodamine probe, fluorescence polarization. inhibition, % at 3.39 µM. hit rate 0.28% among 340,000. AID 492972;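 active means inhibition above the screen-wide average of all tested compounds plus 3 SD, cut at about 25% in these data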;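 further: 0% = enzyme with DMSO only and 100% = wells lacking PAFAH1B3 protein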
M18AAP inhibitor: PfM18AAP enzyme inhibition; AID 1822; inhibition, % at 7.35 µM; hit rate 1.2% among 290,000; recombinant PfM18AAP, H-Glu-NHMec fluorogenic cleavage;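 active means inhibition above the campaign mean inhibition over all tested compounds plus 3 SD, cut at about 28% in these data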;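 further: 0% = plate median of test compound wells and 100% = 2 mM ZnCl2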
pPAFAH FP inh: inhibitors of human plasma PAF acetylhydrolase (pPAFAH) | Q13093 | recombinant pPAFAH, FP-rhodamine probe fluorescence polarization | inhibition, % at 3.39 µM | hit rate 1.5% among 330,000;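 active means inhibition above the mean inhibition across the screen plus 3 SD, cut at about 25% in these data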;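 further: inhibitors block binding of the rhodamine activity-based probe so polarization drops; 0% = enzyme with DMSO and 100% = wells lacking pPAFAH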
Target sequence (Q13093 whole entry, looked up): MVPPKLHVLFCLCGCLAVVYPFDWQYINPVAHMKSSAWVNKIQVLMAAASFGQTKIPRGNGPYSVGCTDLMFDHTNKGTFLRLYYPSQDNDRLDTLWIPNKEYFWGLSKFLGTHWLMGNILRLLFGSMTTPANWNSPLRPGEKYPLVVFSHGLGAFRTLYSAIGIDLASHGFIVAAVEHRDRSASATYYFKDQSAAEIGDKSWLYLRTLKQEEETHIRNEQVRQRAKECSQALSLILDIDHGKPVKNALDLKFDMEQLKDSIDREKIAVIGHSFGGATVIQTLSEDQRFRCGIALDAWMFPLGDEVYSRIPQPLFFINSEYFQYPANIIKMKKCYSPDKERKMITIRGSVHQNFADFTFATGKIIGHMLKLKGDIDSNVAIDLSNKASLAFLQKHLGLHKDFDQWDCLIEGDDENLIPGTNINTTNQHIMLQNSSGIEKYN
The depositor's hits bear a star.

Results for CN(C)S(=O)(=O)c1ccc(C(=O)NCc2nnc(SCC(=O)N3CCCC3)o2)cc1 ?
PAFAH1B2 FP inh: -2; PAFAH2 FP inh: 4; PAFAH1B3 inh: 1; M18AAP inhibitor: -6; pPAFAH FP inh: -3

What do the screens show for `Cc1cccc(C(=O)OCC(=O)NCc2ccc(Cl)cc2)c1`?
DSG3 Ab inh: 96

How did Cc1ccccc1NC(=O)C(C)OC(=O)CCC(=O)c1ccccc1 (stereo unspecified) do in these assays?
DSG3 Ab inh: 108

Results for CCOc1ccc(N2C(=O)C(Cl)=C(Nc3ccccc3O)C2=O)cc1 ?
PAFAH1B2 FP inh: 8; DSG3 Ab inh: 121; PAFAH2 FP inh: 12; PAFAH1B3 inh: 5; M18AAP inhibitor: 33*; pPAFAH FP inh: 7

What do the screens show for `Cc1ccc(C)c(NS(=O)(=O)c2ccc(OCC(=O)NCC3CCCO3)cc2)c1` (stereo unspecified)?
PAFAH1B2 FP inh: 5; DSG3 Ab inh: 101; PAFAH2 FP inh: 4; PAFAH1B3 inh: 2; M18AAP inhibitor: 0; pPAFAH FP inh: 28*

Results for Cc1ccccc1NC(=O)Cc1nc(COC(=O)c2nccnc2N)cs1 ?
DSG3 Ab inh: 103

Results for CCOc1ccccc1N1CSC2=C(C#N)C(c3c(OC)ccc4ccccc34)CC(=O)N2C1 (stereo unspecified) ?
PAFAH1B2 FP inh: -1; DSG3 Ab inh: 83; PAFAH2 FP inh: 7; PAFAH1B3 inh: 1; M18AAP inhibitor: 37*; pPAFAH FP inh: 15

Results for O=C(c1cc2cc(Cl)ccc2[nH]1)N1CCN(C(=O)c2ccco2)CC1 ?
PAFAH1B2 FP inh: 3; DSG3 Ab inh: 97; PAFAH2 FP inh: 6; PAFAH1B3 inh: 2; M18AAP inhibitor: 4; pPAFAH FP inh: 12

How did S=c1[nH]nc(Cc2ccccc2)n1-c1ccc(Cl)cc1 do in these assays?
PAFAH1B2 FP inh: 29*; DSG3 Ab inh: 83; PAFAH2 FP inh: -4; PAFAH1B3 inh: 7; M18AAP inhibitor: 24; pPAFAH FP inh: 5

What do the screens show for `CCc1ccc(-c2ccc(SCC(=O)Nc3nnc(C)s3)nn2)cc1`?
PAFAH1B2 FP inh: 3; DSG3 Ab inh: 110; PAFAH2 FP inh: 6; PAFAH1B3 inh: -1; M18AAP inhibitor: -3; pPAFAH FP inh: 4

Results for COc1cccc(CSC(C(=O)O)c2ccccc2)c1 (stereo unspecified) ?
DSG3 Ab inh: 109

How did N#C/C(C(=O)Nc1ccc(Cl)cc1)=C(/S)Nc1ccccc1 do in these assays?
PAFAH1B2 FP inh: 10; DSG3 Ab inh: 74*; PAFAH2 FP inh: 8; PAFAH1B3 inh: 14; M18AAP inhibitor: 57*; pPAFAH FP inh: 21

Results for N#CC1=C2CCCCC2(O)NC1=O (stereo unspecified) ?
DSG3 Ab inh: 104

How did N#Cc1cn(-c2ccccc2)nc1-c1ccc2c(c1)OCCO2 do in these assays?
PAFAH1B2 FP inh: 4; DSG3 Ab inh: -0.9*; PAFAH2 FP inh: -5; PAFAH1B3 inh: 6; M18AAP inhibitor: -3; pPAFAH FP inh: 2

Results for O=C(Nc1ncc(Cc2cccc(C(F)(F)F)c2)s1)C1CCCO1 (stereo unspecified) ?
PAFAH1B2 FP inh: 3; DSG3 Ab inh: 97; PAFAH2 FP inh: 0; PAFAH1B3 inh: -6; M18AAP inhibitor: -8; pPAFAH FP inh: 10

What do the screens show for `CCOC(=O)c1sc(=NC(=O)c2cccs2)n(C)c1C`?
PAFAH1B2 FP inh: 0; DSG3 Ab inh: 107; PAFAH2 FP inh: -7; PAFAH1B3 inh: 0; M18AAP inhibitor: 2; pPAFAH FP inh: -2

Results for O=Cc1ccc(O)cc1O ?
PAFAH1B2 FP inh: 3; DSG3 Ab inh: 99; PAFAH2 FP inh: 9; PAFAH1B3 inh: 9; M18AAP inhibitor: 8; pPAFAH FP inh: 3

What do the screens show for `O=C(NCCCCc1ccccc1)Nc1ccc(F)cc1F`?
PAFAH1B2 FP inh: 3; DSG3 Ab inh: 92*; PAFAH2 FP inh: 5; PAFAH1B3 inh: 7; M18AAP inhibitor: -2; pPAFAH FP inh: -4

How did N#CC(C(=O)C12CC3CC(CC(C3)C1)C2)c1nc2ccccc2[nH]1 (stereo unspecified) do in these assays?
PAFAH1B2 FP inh: 13; PAFAH2 FP inh: 31*; PAFAH1B3 inh: -3; M18AAP inhibitor: -7; pPAFAH FP inh: 19

How did O=C(COC(=O)CCc1ccccc1)Nc1ncc(Cl)cc1Cl do in these assays?
PAFAH1B2 FP inh: 4; DSG3 Ab inh: 99; PAFAH2 FP inh: 2; PAFAH1B3 inh: 8; M18AAP inhibitor: -4; pPAFAH FP inh: 26*

How did Cc1cc(C)c(OCC(=O)OCC(=O)NCC2CCCCC2)c(C)c1 do in these assays?
PAFAH1B2 FP inh: 4; DSG3 Ab inh: 95; PAFAH2 FP inh: -6; PAFAH1B3 inh: 3; pPAFAH FP inh: 31*

What do the screens show for `CC(O)c1cc2c(cc1NC(=O)c1cnn3c1NC(c1ccco1)CC3C(F)(F)F)OCO2` (stereo unspecified)?
PAFAH1B2 FP inh: -8; PAFAH2 FP inh: -19; PAFAH1B3 inh: -12; M18AAP inhibitor: 29*; pPAFAH FP inh: -3

Results for Cc1cc([N+](=O)[O-])c2c(c1C)C1C=CCC1C(c1ccccn1)N2 (stereo unspecified) ?
M18AAP inhibitor: 21; pPAFAH FP inh: 28*

Results for CCN(c1ccc(OCC(=O)OCC(=O)Nc2ccc(F)c(F)c2F)cc1)S(=O)(=O)c1ccccc1 ?
PAFAH1B2 FP inh: 40*; DSG3 Ab inh: 98; PAFAH2 FP inh: 4; PAFAH1B3 inh: 5; M18AAP inhibitor: 4; pPAFAH FP inh: 2

How did C/C(=N/NC(=O)CN1CCN(S(=O)(=O)c2ccc(C)cc2)CC1)c1cccc(O)c1 do in these assays?
PAFAH1B2 FP inh: 25*; DSG3 Ab inh: 98; PAFAH2 FP inh: -5; PAFAH1B3 inh: 6; M18AAP inhibitor: 4; pPAFAH FP inh: 4

Results for CC1CC(C)CN(S(=O)(=O)c2ccc(C(=O)NNC(=O)c3ccccc3F)cc2)C1 (stereo unspecified) ?
PAFAH1B2 FP inh: 26*; PAFAH2 FP inh: 5; PAFAH1B3 inh: 3; pPAFAH FP inh: 2

What do the screens show for `Nc1nnc(CSCc2ccc(Cl)cc2)s1`?
PAFAH1B2 FP inh: 28*; DSG3 Ab inh: 111; PAFAH2 FP inh: 7; PAFAH1B3 inh: -7; M18AAP inhibitor: 0; pPAFAH FP inh: 1

Results for CC(C)C(NC(=O)CC12CC3CC(CC(C3)C1)C2)C(=O)O (stereo unspecified) ?
PAFAH1B2 FP inh: 25*; DSG3 Ab inh: 96; PAFAH2 FP inh: 5; PAFAH1B3 inh: 4; M18AAP inhibitor: -3; pPAFAH FP inh: 2

How did Cc1cccc(C(=O)O/N=C(\c2ccccc2)c2cccnc2)c1 do in these assays?
PAFAH1B2 FP inh: 14; DSG3 Ab inh: 88; PAFAH2 FP inh: 72*; PAFAH1B3 inh: 3; M18AAP inhibitor: 0; pPAFAH FP inh: 30*

What do the screens show for `OCC[C@@H]1C[C@H](O)[C@@H](O)[C@]2(OCc3ccc4ccccc4c32)O1`?
DSG3 Ab inh: 98

Results for CC(C)NC(=O)c1cc2c(-c3ccc(Cl)cc3)nn(C)c2s1 ?
PAFAH1B2 FP inh: 1; DSG3 Ab inh: 73*; PAFAH2 FP inh: 4; PAFAH1B3 inh: -2; M18AAP inhibitor: -8; pPAFAH FP inh: -3

Assay outcomes (PubChem)
